Screening results deposited in PubChem by National Center for Advancing Translational Sciences (NCATS).
HPGD block: blocks human HPGD enzyme activity | P15428 | purified HPGD, NADH fluorescence kinetic, PGE2 substrate | Potency, µM, usual class: inhibitors | 150,000 compounds, 4.3% hits
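NADH formation kinetics: reaction with 30 uM PGE2 and 1 mM NAD+ (final), 20 nM enzyme, Tris-HCl pH 8 with Tween 20, after 15 min compound preincubation at room temperature. Fluorescence change, last versus first of five reads.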
ALDH1A1 block: blocks purified human ALDH1A1 activity | Purified ALDH1A1, NADH fluorescence, propionaldehyde substrate | Potency, µM (doses to about 75.3 µM), most hits filed as inhibitors | 220,000 compounds, 7.3% hits
Target sequence (P00352 whole entry, looked up): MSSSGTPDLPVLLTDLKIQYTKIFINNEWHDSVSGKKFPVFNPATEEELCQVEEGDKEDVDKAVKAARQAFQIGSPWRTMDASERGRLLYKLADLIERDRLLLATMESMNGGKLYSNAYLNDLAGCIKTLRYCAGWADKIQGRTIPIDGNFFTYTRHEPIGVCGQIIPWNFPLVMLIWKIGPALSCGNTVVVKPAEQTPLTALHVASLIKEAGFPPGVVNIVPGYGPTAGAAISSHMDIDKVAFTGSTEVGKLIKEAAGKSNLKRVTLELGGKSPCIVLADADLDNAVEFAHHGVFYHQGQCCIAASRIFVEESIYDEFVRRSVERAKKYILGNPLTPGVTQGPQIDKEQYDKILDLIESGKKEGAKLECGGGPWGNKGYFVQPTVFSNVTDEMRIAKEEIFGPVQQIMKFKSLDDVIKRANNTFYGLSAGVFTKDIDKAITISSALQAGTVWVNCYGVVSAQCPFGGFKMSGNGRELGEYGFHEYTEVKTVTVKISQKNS
PNC inhibitor: perinucleolar compartment assembly inhibition; 140,000 compounds, 3.1% hits; PC3M PTB-GFP, PNC prevalence imaging, 16 h; stronger effect = lower value; activity change (PNC), negative = inhibition, % at 10 µM;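 active means readout at or below -70, meaning at least 70% loss of cells showing the perinucleolar compartment, a nuclear body marking cancer cells; inconclusive means readout between -30 and a set limit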
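Read-out is percentage of cells bearing a perinucleolar compartment, from automated 20x imaging of fixed, Hoechst-stained PC3M PTB-GFP cells. Cells were seeded 4 h, then exposed 16 h to compound (23 nl of library stock) in duplicate plates.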
Numbers stand for hits; - = inactive; ? = inconclusive; . = no result shown; ! = a repeat was not active; [ ] = remark or other dose. This is a sample that favours compounds with a hit; in the whole collection about 11% have one here. Unless noted, the call rests on the fitted dose curve; in most records, active means well fitted inhibition curve with a large enough effect (not every such curve was filed as active); inconclusive means small, poorly fitted or top-dose-only effect, or another doubt; inactive means no such curve, though single readings can be large or run the other way.

SMILES	HPGD block	ALDH1A1 block	PNC inhibitor
CC(C)N1CCN(Cc2ccoc2)CC1CCO (stereo not drawn)	.	-	.
O=C(NNS(=O)(=O)c1ccc(C(=O)NC2CCCC2)cc1)c1ccncc1	.	2.8µM	.
CN(C)c1cccc(C(=O)N/N=C/c2ccsc2)c1	-	-	-
C=CCC1C=CC(Oc2ccc(F)cc2C)C(CO)O1 (stereo not drawn)	.	-[13.5 µM]	.
COCCn1c(=S)[nH]c2ccccc21	.	-	.
CCNC(=O)c1ccc(C23CC4CC(CC(C4)C2)C3)o1	.	-	.
CN(C)c1ccc(C2NCC(CCl)O2)cc1 (stereo not drawn)	-	1.4µM	-
COCCn1c(C)cc(C2=NNC(=NC3CC3)SC2)c1C	.	-	.
COc1cccc2cc(C(=O)C3=C(O)C(=O)N(CCN4CCOCC4)C3c3cccs3)oc12 (stereo not drawn)	-	25µM	-
C/C(=N\Nc1nc2c(s1)CCCC2)c1ccc(Cl)cc1	-	28µM	?
CCCn1c(=O)c2c(c3ccccc31)OC(C)C(=O)N2 (stereo not drawn)	-	-	-88.3
COc1ccc(-c2cc(C(=O)OCC(=O)Nc3cc(C)on3)c3ccccc3n2)cc1OC	?	?	-
COc1cc(/C=C/C(=O)OCC(=O)NC(=O)NC23CC4CC(CC(C4)C2)C3)ccc1OCC#N	?	-	?
O=C(c1cc2cc([N+](=O)[O-])ccc2s1)N1CCCCC1	.	14.1µM	.
CCOC(=O)C1=C(N)OC2=C(C(=O)CCC2)C1c1cccnc1 (stereo not drawn)	-	-	-119.6
O=C(Nc1ccc(C(=O)Nc2ccc(C(=O)Nc3ccc(S(=O)(=O)O)c4cc(S(=O)(=O)O)cc(S(=O)(=O)O)c34)cc2)cc1)Nc1ccc(C(=O)Nc2ccc(C(=O)Nc3ccc(S(=O)(=O)O)c4cc(S(=O)(=O)O)cc(S(=O)(=O)O)c34)cc2)cc1	-	?	.
COC(=O)C(NS(C)(=O)=O)(c1c(C)[nH]c2ccccc12)C(F)(F)F (stereo not drawn)	-	-	?
Cn1c(=O)c(Cc2ccccc2)c(O)c2ccccc21	?	?	-
CCOC(=O)c1c(NC(=O)C2C3C=CC(C3)C2C(=O)O)sc2c1CCCC2 (stereo not drawn)	.	-	.
Cc1cc(C)cc(-c2nnc(SCC(=O)c3ccc4c(c3)OCCO4)o2)c1	-	-	-
Cc1ccc(-c2cc(C(=O)NCc3ccccn3)c3ccccc3n2)cc1	?	?	-
COc1ccc(S(=O)(=O)N2CCC(C(=O)Nc3ccccc3C)CC2)c2cccnc12	-	22µM	-
CCOC(=O)c1c(NC(=O)C[n+]2ccc(Cc3ccccc3)cc2)sc(C)c1C	.	0.71µM	.
COc1ccc(COC(=O)N/N=C2/C[C@@H](O)[C@@H](O)[C@@H]3[C@@H]4C(=O)N(C[C@@H]5CCCO5)C(=O)[C@H]4CC[C@@H]23)cc1	.	-[13.5 µM]	.
O=C(O)C(F)(F)C(F)(F)C(F)(F)C(F)(F)C(=O)O	-	-[13.5 µM]	.
SMILES	HPGD block	ALDH1A1 block	PNC inhibitor
CC(C)n1c(O)c(/C=C2\C=Nc3ccccc32)sc1=Nc1ccccc1	-	-	?
Cc1cccn2c(=O)c(/C=C(\C#N)C(N)=O)c(N3CCN(Cc4ccc5c(c4)OCO5)CC3)nc12	-	?	-
CSCCC(NC(=O)c1cccc(S(=O)(=O)N2CCOCC2)c1)C(=O)Nc1cccc(C)c1 (stereo not drawn)	-	-	-
CSc1ccc(/C=C/C(=O)NC(=O)c2ccccc2O)cc1	.	-	.
Cc1sc2ccc3sccc3c2[n+]1C	.	-	.
O=C(/C(N=Nc1cccc(C(F)(F)F)c1)=C(/O)c1cccs1)C(F)(F)F	.	-	.
CCN(CC)c1ccc(C=Nc2ccc(C#N)cc2)c(O)c1	28.2µM	35.5µM	-
CCOCCCNC(=O)CN(c1cc([N+](=O)[O-])ccc1OC)S(C)(=O)=O	.	-	.
COc1cccc(N2CCN(C(=O)CCCCCNc3nc(=S)[nH]c4ccccc34)CC2)c1	.	-	.
CCNC(=O)CON=C1c2ccccc2-c2ccccc21	-	-	-
Cn1c(SCC(=O)N/N=C/c2ccc([N+](=O)[O-])s2)nnc1-c1ccc(Cl)cc1	-	?	?
COCC(=O)N1CCC2(CCCN(c3cccc(-c4ccccc4)c3)C2)CC1	-	?	.
Cc1ccc(C2=NN(CC(=O)NCc3ccccn3)C(=O)CC2)cc1	-	-	?
COC(=O)Oc1ccc(/C=N/NC(=O)CSCc2ccccc2Br)cc1OC	-	12.6µM	?
Cc1ccc(-c2cc(-c3cccc(F)c3)n[nH]2)c(O)c1	-	-	-
O=C(CSc1nnc(-c2ccccc2)o1)c1ccc2c(c1)OCCO2	-	3.2µM	-
NC(=O)c1c(NC(=O)CN2CCCC2)sc2c1CCCC2	?	18µM	-
CCO/C(C)=N/n1c2nc3ccccc3nc2c2c(=O)n(CC(C)C)c(C)nc21	-	25µM	-
CC(Oc1ccc(Cl)cc1Cl)C(=O)NCCN1CCOCC1 (stereo not drawn)	-	-	-
Cc1cccc(OCCNc2cc(N3CCN(CCO)CC3)ccc2[N+](=O)[O-])c1	.	-	?
C=CCNC(=O)c1ccccc1CCc1ccccc1	.	-	.
CCN(CC)C(=O)CN(C#N)c1nc(C)cc(C)n1	-	-	-
Cc1cc(-c2nnc(SCC(=O)c3ccc(F)cc3)o2)no1	-	-	?
COc1ccc(Cl)cc1N1C(=N)SCC1=O	.	-	.
CCCc1cc(C(=O)N/N=C/c2ccc(C)o2)c2ccccc2n1	-	-	-
SMILES	HPGD block	ALDH1A1 block	PNC inhibitor
NC(N)=NC[C@@H]1COC2(CCCCC2)O1	-	-	.
C=CCNS(=O)(=O)c1ncnc2nc[nH]c12	-	-[13.5 µM]	.
CN(C)c1ccc(NC(=O)c2cccc(C(=O)Nc3ccc(N(C)C)cc3)n2)cc1	-	8.9µM	-
CCOC(=O)c1ccc2nc(NC(C)=O)sc2c1	.	-	.
CCOC(=O)N1CCN(c2ccc(C(=O)c3ccccc3)cc2F)CC1	28µM	?	-
O=C1CN(C(=O)CSc2nc3cc(Cl)ccc3c(=O)n2Cc2ccccc2)c2ccccc2N1	-	7.94µM	-
COc1cc(/C=C/C(=O)CC(=O)/C=C/c2ccc(O)c(OC)c2)ccc1O	14.1µM!	8.91µM!	-
CCCOc1ccc(-c2nc[nH]c2[N+](=O)[O-])cc1	.	-	.
Cc1ccccc1NS(=O)(=O)c1ccc(OCC(=O)NCc2ccccn2)cc1	.	-	.
O=[N+]([O-])c1ccc(Sc2cccc[n+]2[O-])c2nonc12	.	2.24µM	.
C=CCNC(=O)COC(=O)/C=C/c1cccs1	.	-	.
CCOc1cc(N2CCOCC2)c(OCC)cc1NC(=O)[C@H](C)N1C(=O)C2CC=CCC2C1=O (stereo partly drawn)	.	-	.
Oc1cc(O)c2c(c1)O[C@H](c1ccc(O)c(O)c1)[C@@H](O)[C@@H]2c1c(O)cc(O)c2c1O[C@@H](c1ccc(O)c(O)c1)[C@H](O)C2	-	-[13.5 µM]	.
Cn1cccc1C(=O)N1CCC2(CC1)CN(Cc1ccc(C#N)cc1)C2	-	-	.
COC(=O)CCC(NC(=O)OCc1ccccc1)C(=O)NC(CC(C)C)C(=O)OC (stereo not drawn)	-	-	-
O=C(O)C1CCCCC1C(=O)NCCc1c[nH]c2ccccc12 (stereo not drawn)	-	-	-
COc1ccc(CCN(CC(=O)NC2CCCC2)C(=O)Cn2nnc(-c3ccc(C)o3)n2)cc1OC	.	-	.
CCn1c2ccccc2c2nnc(SCC(=O)NC3CCS(=O)(=O)C3)nc21 (stereo not drawn)	32µM	-	?
CCOC(=O)c1ccc(Oc2cc(C)nc(SC)n2)cc1	-	-	-99.8
COc1ccc(C(=O)/C=C/Nc2ccc([N+](=O)[O-])cc2)cc1	-	40µM	-
